Compounds with a hit are over-represented: about 2.2% of the library has one in this group of screens.
KLF5 inhibitor: kruppel-like factor 5 inhibition; DLD-1 KLF5 promoter-luciferase reporter, luminescence; inhibition, % at 5 µM; 290,000 tested, 0.23% active; AID 1700;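 active = inhibition above a per-plate limit of that plate's mean compound inhibition plus 3 SD, cut at about 60% in these data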;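 also: higher means less KLF5 promoter-driven luciferase light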
IEC-6 tox-1: IEC-6 cytotoxicity, counter-screen for KLF5 inhibitors; luminescence viability; inhibition, % at 5 µM; 290,000 tested, 0.78% active
Ba/F3 V617F tox: loss of viability in JAK2V617F-driven Ba/F3 cells. Ba/F3 EpoR-JAK2V617F viability, ATP luminescence. inhibition, % at 5.6 µM. 220,000 tested, 1.1% active;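 active = inhibition above the campaign mean plus 3 SD over all tested compounds, cut at about 24% in these data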;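 also: cytokine-independent growth of Ba/F3 cells driven by EpoR plus mutant JAK2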
BaF3 tox: reduces parental Ba/F3 cell viability, JAK2V617F counter-screen | 220,000 tested, 1.1% active | inhibition, % at 5.6 µM | CellTiter-Glo ATP luminescence;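 active = inhibition above a per-campaign cutoff, the mean inhibition of all tested compounds plus 3 SD, cut at about 27% in these data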
aSyn 5UTR inh: 5' untranslated region of α-synuclein, MLPCN primary screen; alpha-synuclein 5'UTR reporter, inhibitor activity; inhibition, % (tested at 7.5 µM); 300,000 tested, 0.82% active; AID 1813; in the data active = inhibition above about 60%;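 also: H4 neuroglioblastoma cells stably carrying SNCA 5'UTR luciferase fusion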
APP 5UTR inh: APP translation inhibition. SH-SY5Y APP 5'UTR-luciferase reporter, luminescence. inhibition, % at 2 µM. 190,000 tested, 0.82% active. AID 1285;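 active = inhibition above a set limit, derived from the sample mean plus 3 SD, cut at about 45% in these data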
BaF3 tox 2: parental Ba/F3 viability inhibition for JAK2V617F counter-screen. inhibition, % at 5.6 µM. 580 tested, 31% active. AID 1520. CellTiter-Glo luminescence; cells kept alive by added IL-3. shares compounds with Ba/F3 V617F tox;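 active = cell growth inhibition above the hit limit set in the earlier mutant JAK2 cell screen, cut at about 27% in these data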
JAK2V617F conf: confirmation: loss of viability in JAK2V617F-dependent Ba/F3 cells; shares compounds with Ba/F3 V617F tox; Ba/F3 EpoR-JAK2V617F viability, CellTiter-Glo luminescence; inhibition, % at 5.6 µM; 580 tested, 66% active; AID 1521;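 active = mean inhibition above the hit cutoff derived in the earlier primary screen, cut at about 25% in these data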;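 also: higher means lower luminescence from reduced cell ATP and viability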
KLF5 confirm: KLF5 inhibition, confirmation assay; shares compounds with KLF5 inhibitor; 610 tested, 79% active; AID 1834; inhibition, % at 4 µM; DLD-1 KLF5 promoter firefly luciferase reporter, luminescence;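 active = inhibition above a set limit taken from the earlier primary screen, cut at about 63% in these data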
IEC-6 tox-2: kills rat IEC-6 cells in KLF5 counter-screen; shares compounds with KLF5 inhibitor; IEC-6 rat intestinal cells, viability luminescence; inhibition, % at 4 µM; 610 tested, 56% active; AID 1905; in the data active = inhibition above about 23%;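 also: cells exposed to compounds for 48 hours before viability read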
IEC-6 cytotox cf: confirmation of cytotoxic compounds in rat IEC-6 intestinal epithelial cells | shares compounds with IEC-6 tox-1 | IEC-6 rat intestinal epithelial viability, luminescence | inhibition, % at 5 µM | 1,900 tested, 63% active | AID 1907
A number is an active result; i = inactive; nt = not tested or not shown. Rule as the data show it, unless noted: active = inhibition above about 22%; inactive = the rest.

SMILES	KLF5 inhibitor	IEC-6 tox-1	Ba/F3 V617F tox	BaF3 tox	aSyn 5UTR inh	APP 5UTR inh	KLF5 confirm	IEC-6 tox-2	others
O=C(NCCc1ccccc1)c1cccnc1	i	i	i	i	i	i	nt	nt
CC(C)C(=O)Nc1ccc(C(=O)NCc2cccnc2)cc1	i	62	60	i	i	i	nt	nt	BaF3 tox 2=35;JAK2V617F conf=99;IEC-6 cytotox cf=23
O=C(O)c1cccc(COc2ccc3c(c2)CCC3)c1	98	i	i	i	81	nt	100	i
COc1ccc(-c2cnc3c(c2)CCC3(C#N)C#N)cc1	i	70	38	i	i	62	nt	nt	BaF3 tox 2=i;JAK2V617F conf=78;IEC-6 cytotox cf=i
Cc1cccc(N2CCN(C(=O)c3c(-c4ccccc4Cl)noc3C)CC2)c1C	77	73	nt	nt	i	nt	76	56	IEC-6 cytotox cf=55
Cc1ccc(C(=O)Nc2nc3ccccc3[nH]2)cc1	86	i	nt	nt	68	nt	66	i
O=C(CNC(=O)c1ccco1)N=Nc1c(O)n(CCc2ccccc2)c2ccccc12	71	85	74	68	i	nt	83	72	IEC-6 cytotox cf=67
Cc1nc(C)n(CC(C)C(=O)N2CCN(S(=O)(=O)c3ccccc3)CC2)n1 (stereo not given)	i	i	nt	nt	i	nt	nt	nt
O=C1OCC2=C1C(c1ccc(F)cc1)c1cc3c(cc1N2)OCCO3 (stereo not given)	98	95	96	96	nt	94	92	84	IEC-6 cytotox cf=86
Cc1ccc(C(=O)N/N=C/c2ccc(-c3cccc(C(F)(F)F)c3)o2)cn1	i	28	39	i	65	nt	nt	nt	BaF3 tox 2=58;JAK2V617F conf=91;IEC-6 cytotox cf=37
CS(=O)(=O)N(CC(=O)NC1CCCCC1)Cc1ccc(F)cc1	i	i	i	i	i	i	nt	nt
Oc1ccc(C[C@@H]2CNCCN2CCc2cccc(F)c2)cc1	nt	nt	nt	nt	i	nt	nt	nt
CCOc1ccc2c(c1)C(C)=CC(C)(C)N2S(=O)(=O)c1ccc(C)cc1	68	90	79	77	103	95	91	55	IEC-6 cytotox cf=59
COc1ccc(C(=O)Nc2nc3ccccc3[nH]2)cc1	65	i	nt	nt	71	nt	i	i
CCN(CC)CCNC(=O)c1ccc(Cl)c(S(=O)(=O)Nc2ccccc2OC)c1	i	i	i	i	i	i	nt	nt
Clc1ccc(-c2cnc3n2CCCCC3)cc1	i	i	i	i	i	i	nt	nt
CCc1ccc(OCC(=O)NNC(=S)NC(=O)C2CCCCC2)c(Br)c1	i	i	nt	nt	i	nt	nt	nt
O=C(Nc1ccccc1)C1=C(c2ccccc2)S(=O)(=O)CCS1(=O)=O	i	28	85	i	i	87	nt	nt	BaF3 tox 2=66;JAK2V617F conf=100;IEC-6 cytotox cf=24
COc1cc(NC(=O)c2ccccn2)cc(OC)c1OC	i	i	i	i	i	i	nt	nt
CN(C)c1ccc(C(=O)c2ccc(N(C)C)c3ccccc23)cc1	80	97	94	94	89	95	92	85	IEC-6 cytotox cf=84
Cc1ccc(N(C(=O)CCl)C(C(=O)NC2CCCCC2)c2cccnc2)cc1C (stereo not given)	i	80	86	i	i	i	nt	nt	BaF3 tox 2=77;JAK2V617F conf=100;IEC-6 cytotox cf=63
CCn1ccnc1CNC(=O)c1ccc2oc(CCCc3ccccc3)nc2c1	i	i	nt	nt	i	nt	nt	nt
CCOC(=O)COc1cccc2c(=O)n(CC(=O)NCc3ccc(F)cc3)ccc12	63	i	72	68	75	nt	80	23
CCOc1ccccc1C(=O)Nc1ccsc1C(=O)OC	i	32	54	i	65	85	nt	nt	BaF3 tox 2=58;JAK2V617F conf=94;IEC-6 cytotox cf=53
CCN(c1ccccc1)S(=O)(=O)c1ccc(OC)c(NC(=O)CNCC(C)O)c1 (stereo not given)	i	i	i	i	i	i	nt	nt
SMILES	KLF5 inhibitor	IEC-6 tox-1	Ba/F3 V617F tox	BaF3 tox	aSyn 5UTR inh	APP 5UTR inh	KLF5 confirm	IEC-6 tox-2	others
CC1CN(c2cnn(C(C)C)c(=O)c2Cl)CC(C)O1 (stereo not given)	i	i	nt	nt	i	nt	nt	nt
CCCS(=O)(=O)c1nnnn1-c1cccc(OC)c1	i	33	39	i	i	62	nt	nt	BaF3 tox 2=76;JAK2V617F conf=99;IEC-6 cytotox cf=48
CC(=O)c1cccc(Nc2c3c(nc4ccccc24)CCC3)c1	65	75	nt	nt	75	nt	102	51	IEC-6 cytotox cf=51
Clc1ccc2c(c1)C=Nc1c(NCc3ccccc3)ncnc1O2	i	i	i	i	i	i	nt	nt
O=S(=O)(NCc1ccccc1)c1ccc(S(=O)(=O)NCC2CCCO2)cc1 (stereo not given)	i	i	i	i	i	i	nt	nt
CCCN(CCC)S(=O)(=O)c1ccc(NS(=O)(=O)c2ccc(F)cc2)cc1	i	i	i	i	i	i	nt	nt
Cc1ccc(OCCN2C(=O)C(=O)c3cc(C)ccc32)cc1	i	91	25	i	i	84	nt	nt	BaF3 tox 2=57;JAK2V617F conf=99;IEC-6 cytotox cf=46
COc1cc(C(=O)N/N=C/C2CC=CCC2)cc(OC)c1OC (stereo not given)	64	90	83	79	108	93	i	i	IEC-6 cytotox cf=i
CCc1nnc(N/N=C/c2cc(Br)c(O)cc2O)n1N	i	i	nt	nt	i	nt	nt	nt
COc1cc(C(=O)Nc2nc3ccccc3[nH]2)cc(OC)c1OC	i	i	i	i	i	i	nt	nt
COc1ccccc1N(C(=O)CCl)c1cn(C(C)=O)c2ccccc12	i	57	75	i	i	nt	nt	nt	BaF3 tox 2=i;JAK2V617F conf=87;IEC-6 cytotox cf=23
COc1ccc(-c2c(C)n([O-])c3c([n+]2=O)CCCCC3)cc1OC	i	i	i	i	i	i	nt	nt
Oc1ccc(CN2CCN(Cc3ccccc3)CC2)c2cccnc12	i	i	i	i	i	i	nt	nt
Cc1ccccc1OCCc1c(C)[nH]c(=S)[nH]c1=O	82	84	73	75	i	92	78	55	IEC-6 cytotox cf=56
COc1ccc(C2CC(c3cccs3)=NN2C(=O)CCl)cc1OC (stereo not given)	i	i	nt	nt	i	nt	nt	nt
O=C(NCc1cccnc1)c1ccc(NC(=O)c2ccco2)cc1	i	i	i	i	i	i	nt	nt
COCCNC(=O)C(c1ccc(O)cc1)N(Cc1cccs1)C(=O)CCC(=O)Nc1ccccn1 (stereo not given)	i	i	nt	nt	i	nt	nt	nt
COc1cc(C(=O)N/N=C/c2ccsc2C)cc(OC)c1OC	76	89	83	85	92	96	86	66	IEC-6 cytotox cf=60
COc1ccc2c(c1)C(C)=CC(C)(C)N2S(=O)(=O)c1ccc(C)cc1	87	81	70	74	i	84	88	55	IEC-6 cytotox cf=53
COc1cc(/C=C/c2noc(-c3ccccc3O)n2)cc(OC)c1OC	i	i	i	i	i	i	nt	nt
NC(=O)C1CCN(CC(O)COCc2ccccc2Cl)CC1 (stereo not given)	i	i	nt	nt	i	nt	nt	nt
CCOC(=O)N1CCC(n2c(SCC(=O)NCCc3ccc(S(N)(=O)=O)cc3)nc3ccccc3c2=O)CC1	i	i	i	i	i	i	nt	nt
CCOCCCNC(=O)/C(C#N)=C/c1cc(Br)c(O)c(Br)c1	i	24	64	i	i	nt	nt	nt	BaF3 tox 2=i;JAK2V617F conf=55;IEC-6 cytotox cf=i
COc1cc2nc(N(CCCN(C)C)C(=O)c3ccc(S(=O)(=O)N4CCc5ccccc5C4)cc3)sc2cc1OC	nt	nt	nt	nt	i	nt	nt	nt

Source: PubChem (several laboratories)
